In all, about 59,000 compounds went through this assay and about 6,200 (11%) were called active. Roughly 9% stayed inconclusive and do not appear here. No stated cut-off is given here; in the data, active means max dye-equivalent concentration above about 10 nM; inconclusive means mostly about 1.1 nM to 9.6 nM; inactive means weaker than that. The sample as a whole holds a higher share of actives than the screen did.

A short description of the assay: qHTS Assay for Spectroscopic Profiling in 4-MU Spectral Region. To be noted: compound autofluorescence, 340/450 nm, 4-MU equivalents; active compounds read high. The method in brief: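 Compounds in 100 mM Tris, pH 8.0, sat 15 min at room temperature before fluorescence was read at 340 nm excitation/450 nm emission; a per-plate six-point 4-MU standard curve converted signals to dye-equivalent concentration at each compound concentration.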
Background: Quantitative high-throughput screening tests each substance at several concentrations.
For the compound `O=c1c(-c2cccs2)nc2cnc(Oc3ccccc3)nc2n1-c1ccccc1`, the max dye-equivalent concentration was 18 nM (active).
To `COCCCN1C(=O)C(=O)/C(=C(/O)c2ccc3c(c2)CC(C)O3)C1c1cccnc1` (centres undefined) belongs “inactive”; to `O=C1[C@@H]2C(Cc3ccc(O)cc3)NC3(C(=O)Nc4ccc(F)cc43)[C@@H]2C(=O)N1c1ccc(F)cc1` (some centres undefined), “inactive”; to `COc1ccc(C(CC(=O)O)NC(=O)Cc2ccccc2)cc1` (centres undefined), “inactive”.
To `COc1ccc(C2CC(c3ccc(C)cc3)Nc3nc(N)nn32)cc1` (centres undefined) belongs 2500 nM (active); to `CCS(=O)(=O)NCCc1ccc(OC)c(OC)c1`, “inactive”; to `Cn1c2ccccc2c2c(C(=O)N3CCN(c4ccc(F)cc4)CC3)cn(C3CCCC3)c(=O)c21`, 16 nM (active).
`COc1ccc2[nH]c3c(=O)n(Cc4ccco4)cnc3c2c1`: the max dye-equivalent concentration was 92 nM (active).
As for `C=CCn1c(SCC(=O)Nc2nc3ccccc3s2)nnc1-c1ccccc1O`, the entry is “inactive”; as for `CCOC(=O)N1CCN(C(=O)CSc2nnc(-c3c[nH]c4ccccc34)n2CCOC)CC1`, “inactive”.
`CCOC(=O)c1csc(NC(=O)c2ccc(S(=O)(=O)N3CCCC3)cc2)n1`: the max dye-equivalent concentration result is “inactive”.
To `COc1cccc(Cn2c(=O)c(-c3ccccc3)nc3cnc(OC)nc32)c1` belongs “inactive”; to `O=C(CN1C(=O)CCS(=O)(=O)c2ccccc21)NCc1ccc(F)cc1`, “inactive”; to `NC(=O)C1CCN(C2OC(=O)c3ccccc32)CC1` (centres undefined), “inactive”.
Take `COc1ccc2oc(C)c(NC(C)=O)c2c1`: the max dye-equivalent concentration entry is “inactive”.
To `CCCC(=O)Nc1ccc(Cl)c(NC(=O)c2ccc(Br)o2)c1` belongs “inactive”; to `CCc1nc(Nc2ccc3nccnc3c2)c2oc3ccccc3c2n1`, 55 nM (active).
To `Cc1ccc(CC2CC(=O)N(c3ccc4c(c3)OCCO4)C2=O)cc1` (centres undefined) belongs “inactive”; to `N#Cc1cccc(NC(=O)CCC2CCCC2)c1`, “inactive”.
To `OCc1nc(CO)n(Cc2ccccc2)n1` belongs “inactive”.
Consider `Cc1cc(C)nc(SCc2nnc(SCC(=O)OC3CCCCC3)o2)n1`, for which the max dye-equivalent concentration entry is “inactive”.
As for `COc1cccc(NC(=O)CN(C)S(=O)(=O)c2ccc(C)cc2)c1`, the entry is “inactive”; as for `CC1(C)CC(=O)c2sc(N)nc2C1`, “inactive”.
As for `O=C(NC(=O)c1ccc(Cl)c(Cl)c1)OC1CCS(=O)(=O)C1` (centres undefined), the entry is “inactive”.
As for `CCOc1ccc2c(c1)cc(CN(C(=O)CC)C1CCCCC1)c1nnnn12`, the entry is “inactive”; as for `CCCCOc1ccccc1/C=c1/sc2nc(-c3oc4ccccc4c3C)nn2c1=O`, “inactive”.
For the compound `CCCC(=O)Nc1ccc(C(=O)NCCCn2ccnc2)cc1`, the max dye-equivalent concentration entry was “inactive”.
To `COc1ccc2[nH]cc(CCNc3ncnc4ccc(-c5ccccc5CN(C)C)cc34)c2c1` belongs “inactive”; to `COc1ccc(S(=O)(=O)N2CCOCC2)cc1C(=O)Nc1nc2ccccc2s1`, 35 nM (active).
Consider `O=C(Nc1c[nH]c(=O)[nH]c1=O)Oc1ccccc1`, for which the max dye-equivalent concentration result was “inactive”.
To `Cc1nc2nc(SCC(=O)NCc3ccco3)nn2c(C)c1Cc1ccccc1` belongs “inactive”.
As for `Cc1ccc(NC(=O)CCN2CCc3ccccc3C2)cc1`, the entry is “inactive”.
As for `O=C(Cn1nnc(-c2ccccc2)n1)NCc1ccc2c(c1)OCO2`, the entry is “inactive”; as for `COc1ccc(-c2ccnc(SCC(=O)N3CCOCC3)n2)cc1`, 110 nM (active).
Turning to `O=C1CC(c2cccc(F)c2)C2=C(CCCC2=O)N1` (centres undefined), the max dye-equivalent concentration result was “inactive”.
As for `Cc1ccc2[nH]c3c(c2c1)CN(C(=O)CN1CCN(c2ccccc2)CC1)CC3`, the max dye-equivalent concentration result was “inactive”.
To `O=C(c1ccc2c(c1)C(=O)N(c1ccc(Cl)cc1)C2=O)N1CCN(c2ccccn2)CC1` belongs “inactive”; to `CCC(=O)c1ccc(OCC(O)CN2CC(C)OC(C)C2)cc1` (centres undefined), “inactive”.
To `Cn1c(-c2ccco2)nc2cc3ccccc3cc21` belongs 890 nM (active); to `Fc1ccccc1OCCSc1nc2ccccc2o1`, “inactive”.
As for `O=C(Nc1ccc(S(=O)(=O)N2CCCCC2)cc1)c1cnccn1`, the entry is “inactive”.
`O=C(NC1CCCCC1)n1c(=O)oc2cc(S(=O)(=O)N3CCCCC3)ccc21`: the max dye-equivalent concentration entry is “inactive”.
To `C=CCn1c(SCC(=O)NC23CC4CC(CC(C4)C2)C3)nc(O)cc1=O` belongs “inactive”; to `COc1cccc(N2CC(C(=O)Nc3c(C)cccc3C)CC2=O)c1` (centres undefined), 20 nM (active).
To `Cc1cc(C)nc(NC(=O)C(C)N2C(=O)c3ccccc3C2=O)n1` (centres undefined) belongs “inactive”.
As for `c1ccc(CSc2nnc(-c3ccco3)n2Cc2ccccc2)cc1`, the entry is “inactive”; as for `NC(=S)c1ccc(C(N)=S)o1`, “inactive”; as for `Cc1ccc(Cn2c(C)nc3c(c2=O)c2nc4ccccc4nc2n3Cc2ccco2)cc1`, 760 nM (active).
`CCOC(=O)c1c(-n2cnnn2)sc(C)c1C`: the max dye-equivalent concentration result is “inactive”.
To `CC(C)c1nc(N2CCOCC2)c(C#N)c2c1COC(C)(C)C2` belongs 140 nM (active); to `C[C@H](NC(=O)OC(C)(C)C)c1nnc(SCC(=O)Nc2ccc(Br)cc2)o1`, “inactive”.
To `CCOc1ccc(NC(=O)Nc2ccc(N(C)C(C)=O)cc2)cc1` belongs “inactive”.
Take `CCCOC(=O)Cc1c(O)c2ccccc2[nH]c1=O`: the max dye-equivalent concentration entry is “inactive”.
To `Cc1nc(-c2ccc(NC(=O)c3cccs3)cc2)cs1` belongs 220 nM (active); to `Cc1nc2cnc(Nc3ccccc3)nc2n(C[C@H]2CCCO2)c1=O`, “inactive”.
`O=C(CCCn1c(SCC(=O)c2ccc(F)cc2)nc2ccccc2c1=O)NCc1ccco1`: the max dye-equivalent concentration result is “inactive”.
To `COc1cc(C2C(C(=O)c3ccc(C)o3)=C(O)C(=O)N2Cc2cccnc2)ccc1O` (centres undefined) belongs “inactive”; to `COc1ccc(CNC(=O)c2cc3c(=O)n4ccccc4nc3n(CC3CCCO3)c2=N)cc1` (centres undefined), 270 nM (active); to `C(=C\c1ccccc1)/CSc1nnc(-c2cccnc2)n1Cc1ccco1`, “inactive”.
`Cc1ccc(C(=O)Nc2nnc(-c3cccs3)s2)cc1C`: the max dye-equivalent concentration was 73 nM (active).
As for `Cc1ccc(S(=O)(=O)N2CCN(C(=O)CCC(=O)NC3CCCc4ccccc43)CC2)cc1` (centres undefined), the entry is “inactive”; as for `CCCOc1ccccc1C(=O)NCCCC(=O)O`, “inactive”; as for `O=C(CC1OC(=O)c2ccccc21)NC1CCCCC1` (centres undefined), “inactive”.
As for `Cc1cccn2c(=O)c3cc(C#N)c(=O)n(CCCN4CCOCC4)c3nc12`, the figure is 8300 nM (active).
As for `CC(C)(O/N=C(\C(=O)N[C@@H]1C(=O)N2C(C(=O)[O-])=C(C[n+]3ccccc3)CS[C@@H]12)c1csc(N)n1)C(=O)O`, the entry is “inactive”; as for `CC1CN(C(=O)CN2C(=O)NC(C)(c3ccccc3)C2=O)CC(C)O1` (centres undefined), “inactive”.
`CC1CCCCC1NC(=O)CSc1nnc(N)s1` (centres undefined): the max dye-equivalent concentration entry is “inactive”.
To `Fc1ccc2[nH]c3c(N4CCSCC4)ncnc3c2c1` belongs 47 nM (active); to `COc1ccc(S(=O)(=O)Nc2ccc3c(c2)OCO3)cc1Cl`, “inactive”.

The record behind these values is PubChem BioAssay AID589 (National Center for Advancing Translational Sciences (NCATS), 2007).
